Source: PubChem BioAssay (NCATS)
Results filed as inconclusive are left out. Calls of active or inactive are those of the source. Calls follow the shape of the dose curve; as a rule, active = well fitted curve in the direction sought with a large enough effect; inconclusive = small, poorly fitted or top-dose-only effect, or another doubt; inactive = no such curve, though single readings can be large; an effect the other way counts as inactive or inconclusive. Residues, ends and D or L forms follow the SMILES beside them.

Legend:
[1] = biological target: Aldehyde dehydrogenase, mitochondrial (Homo sapiens) (UniProt P05091); assay: qHTS for Inhibitors of the Aldehyde Dehydrogenase Family (ALDH2) Primary screen (AID 2061308);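 also: plate controls were vehicle for no effect and reference inhibitor for full effect; nearly all actives have a fitted effect of over 55% in size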
[2] = biological target: Retinaldehyde dehydrogenase 3 (Homo sapiens) (UniProt P47895); assay: qHTS for Inhibitors of the Aldehyde Dehydrogenase Family (ALDH1A3) Primary screen (AID 2061315);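 also: plate controls were DMSO vehicle for no effect and reference inhibitor for full effect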
[3] = BET inhibitor-based combinations targeting novel dependencies in MECOM-rearranged (r) AML: SET-2 cell line (AID 2202231); details: SET-2 AML cells viability, CellTiter-Glo luminescence, 48 h; viability: active compounds read low, concentration not given here; also: nearly all actives have a fitted effect of over 35% in size; also: potency is read from the fitted curve at half-maximal effect;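 as to viability: plate controls were DMSO treated cells for no effect and wells without cells for full effect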
How it was run: (§1)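 500 cells/well; 11-pt dose curve; 48 h, standard incubator; CellTiter-Glo luminescence after 15 min RT; DMSO/empty-well normalization; AUC plus Z-AUC (mean-centered within each line).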

[4] = BET inhibitor-based combinations targeting novel dependencies in MECOM-rearranged (r) AML: OCI-AML3 cell line (AID 2202232); details: Potency: OCI-AML3 viability; also: nearly all actives have a fitted effect of over 35% in size; also: potency is read from the fitted curve at half-maximal effect;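 as to viability (% of control): series mostly up to about 46 µM; plate controls were DMSO vehicle wells for no effect and wells without cells for full effect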
How it was run: as §1

[5] = BET inhibitor-based combinations targeting novel dependencies in MECOM-rearranged (r) AML: MV-4-11 cell line (AID 2202233); also: nearly all actives have a fitted effect of over 45% in size; also: potency is read from the fitted curve at half-maximal effect;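 as to viability, % of control: plate controls were DMSO for no effect and blank wells for full effect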
How it was run: (§2)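 Cells were plated at 500 per well and exposed to each drug across an 11-point dose range for 48 hr at standard incubator conditions. Viability was read by CellTiter-Glo luminescence, and activity was expressed as AUC and per-cell-line Z-transformed AUC.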

[6] = BET inhibitor-based combinations targeting novel dependencies in MECOM-rearranged (r) AML: HNT-34 cell line (AID 2202234); also: nearly all actives have a fitted effect of over 35% in size; also: potency is read from the fitted curve at half-maximal effect;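 as to viability (% of control): plate controls were vehicle wells for no effect and cell-free wells for full effect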
How it was run: as §2

[7] = BET inhibitor-based combinations targeting novel dependencies in MECOM-rearranged (r) AML: UCSD-AML1 cell line (AID 2202235); also: nearly all actives have a fitted effect of over 40% in size; also: potency is read from the fitted curve at half-maximal effect;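 as to viability (% of control): series mostly up to about 46 µM; plate controls were DMSO vehicle wells for no effect and blank wells for full effect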
How it was run: as §2

[8] = BET inhibitor-based combinations targeting novel dependencies in MECOM-rearranged (r) AML: AML-191 cell line (AID 2202236; also: nearly all actives have a fitted effect of over 35% in size; also: potency is read from the fitted curve at half-maximal effect;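 as to viability (% of control): plate controls were vehicle wells for no effect and wells without cells for full effect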)
How it was run: as §1

[9] = BET inhibitor-based combinations targeting novel dependencies in MECOM-rearranged (r) AML: AML-194 cell line (AID 2202237; also: nearly all actives have a fitted effect of over 40% in size; also: potency is read from the fitted curve at half-maximal effect;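 as to viability (% of control): plate controls were vehicle wells for no effect and wells without cells for full effect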)
How it was run: as §1

[10] = biological target: Retinaldehyde dehydrogenase 3 (Homo sapiens) (UniProt P47895); assay: qHTS for Inhibitors of the Aldehyde Dehydrogenase Family (ALDH1A3) Confirmatory screens (AID 2061311); also: potency is read from the fitted curve at half-maximal effect; nearly all actives have a fitted effect of over 60% in size
[11] = biological target: Retinal dehydrogenase 2 (Homo sapiens) (UniProt O94788); assay: qHTS for Inhibitors of the Aldehyde Dehydrogenase Family (ALDH1A2) Confirmation screens (AID 2061314); also: nearly all actives have a fitted effect of over 65% in size; also: potency is read from the fitted curve at half-maximal effect
[12] = biological target: Aldehyde dehydrogenase 1A1 (Homo sapiens) (UniProt P00352); assay: qHTS for Inhibitors of the Aldehyde Dehydrogenase Family (ALDH1A1) Confirmatory screens (AID 2061316); also: potency is read from the fitted curve at half-maximal effect; nearly all actives have a fitted effect of over 65% in size

CCCOc1ccc(CCc2nc3cc(-c4c(C)noc4C)ccc3n2CCN2CCOCC2)cc1
inactive: Potency [1] | Potency [2]
active: Potency [3] 20.9 µM | Potency [4] 16.6 µM | Potency [5] 18.6 µM | Potency [6] 14.8 µM

COc1ccc(-c2cc3c(C)nc(N)nc3n(C3CCC(OCCO)CC3)c2=O)cn1 (configuration not stated)
active: Potency [3] 1.66 µM | Potency [4] 0.417 µM | Potency [5] 0.296 µM | Potency [6] 0.59 µM | Potency [7] 0.105 µM | Potency [8] 0.296 µM | Potency [9] 0.209 µM
inactive: Potency [1] | Potency [2]

CC(C)NC(=O)N1CC[C@H](N=C2Nc3cc(F)ccc3N(CC(F)F)c3ccc(Cl)cc32)C1
inactive: Potency [1] | Potency [2] | viability [3] 109% | viability, % of control [5] 94.7% [at 8.46 µM] | viability (% of control) [6] 99.5% [at 8.46 µM] | viability (% of control) [7] 104% [at 8.46 µM] | viability (% of control) [8] 98.9% [at 8.46 µM] | viability (% of control) [9] 93.8% [at 8.46 µM]

CN1CCc2c(c3ccccc3n2Cc2ccc(C(=O)NO)cc2)C1
active: Potency [3] 20.9 µM | Potency [4] 20.9 µM | Potency [5] 20.9 µM | Potency [6] 9.34 µM | Potency [8] 20.9 µM | Potency [9] 23.5 µM
inactive: Potency [1] | Potency [2]

COc1ccc(C2(C#N)CCC(C(=O)O)CC2)cc1OC1CCCC1 (configuration not stated)
inactive: Potency [1] | Potency [2] | viability [3] 119% | Potency [4] | Potency [6] | Potency [7] | Potency [8] | Potency [9]

CC/C=C/C=C/C1(C)OC(CC(CO)OC)=CC1=O (configuration not stated)
inactive: Potency [1] | Potency [2]

CC(C)C(C#N)O[C@@H]1O[C@H](CO[C@@H]2OC[C@](O)(CO)[C@H]2O)[C@@H](O)[C@H](O)[C@H]1O (some centres not stated)
inactive: Potency [1] | Potency [2]

CC(C)c1cc(-c2ccc(F)c3ccccc23)nc(N)n1
inactive: Potency [1] | Potency [2]

CN1CCc2c(n(Cc3ccc(C(=O)NO)cc3)c3ccccc23)C1
active: Potency [5] 20.9 µM
inactive: Potency [1] | Potency [7]

CC(=O)c1c(O)cc2c(c1C)C(=O)CC(O)C2 (configuration not stated)
inactive: Potency [1] | Potency [2]

CNC(=O)c1ccc(C)c(-n2c(C)cc(OCc3ccc(F)cc3F)c(Br)c2=O)c1
inactive: Potency [1] | Potency [2] | Potency [4] | Potency [7] | Potency [9]

Cc1cc(C(C)Nc2ccccc2)c2nc(N3CCOCC3)cc(=O)n2c1 (configuration not stated)
active: Potency [4] 2.63 µM | Potency [5] 16.6 µM | Potency [6] 16.6 µM | Potency [7] 16.6 µM | Potency [8] 18.6 µM | Potency [9] 23.5 µM
inactive: Potency [1] | Potency [2] | viability [3] 91.4%

Cc1ncc(Cl)cc1NCc1ccc(C(=O)NC(CC2CCCC2)C(=O)NC2CC2)s1 (configuration not stated)
active: Potency [5] 18.6 µM | Potency [8] 5.9 µM
inactive: Potency [1] | Potency [2] | viability [3] 107%

COc1cc(C#N)ccc1S(=O)(=O)Nc1ccc2c(c1)cc(C)c(=O)n2C
inactive: Potency [1] | Potency [2]

FC(F)(F)c1ccc(/C=C/c2nc(COc3ccc(CCCCn4ccnn4)cc3)co2)cc1
active: Potency [3] 0.0742 µM | Potency [4] 0.372 µM | Potency [5] 0.0295 µM
inactive: Potency [1] | Potency [2] | Potency [6] | Potency [9]

CC(C)(O)CCc1ccc(OCc2cc(-c3cccc(OC(F)F)c3)c3ncccc3c2)cc1
active: Potency [5] 18.6 µM
inactive: Potency [1] | Potency [2] | Potency [7]

C/C=C/C=C/C(=O)O[C@@H]1C=C2COC(=O)[C@]2(O)[C@@]2(C)CCCC(C)(C)[C@H]12
inactive: Potency [1] | Potency [2]

O=C(NC1CCOCC1)c1ccc(-c2cc(-c3cn[nH]c3-c3ccccn3)ccn2)cc1
inactive: Potency [1] | Potency [2] | viability [3] 101% | Potency [8] | Potency [9]

C[C@@H](c1ccc2nccn2c1)n1nnc2ncc(-c3cnn(C)c3)nc21
inactive: Potency [1] | Potency [2] | Potency [9]
active: Potency [4] 13.2 µM | Potency [8] 20.9 µM

Nc1nc(Cl)nc2c1ncn2[C@@H]1O[C@H](CO)[C@@H](O)[C@@H]1F
active: Potency [3] 0.263 µM | Potency [4] 0.148 µM | Potency [5] 0.209 µM | Potency [6] 0.166 µM | Potency [7] 0.0263 µM | Potency [8] 0.0742 µM

CC[C@@H](C)[C@H](NC(=O)[C@H](CC1CCCCC1)NC(=O)c1ccno1)C(=O)N1CCC2(CCc3ccccc32)CC1
inactive: viability [3] 50.5% | Potency [5] | Potency [7] | Potency [9]

Cc1c(CN(C)C(=O)/C=C/c2cnc3c(c2)CCC(=O)N3)oc2ccccc12
inactive: Potency [2]

COc1ccc2cc3[n+](cc2c1OC)CCc1cc2c(cc1-3)OCO2
active: Potency [3] 16.6 µM | Potency [5] 5.9 µM | Potency [6] 23.5 µM
inactive: Potency [7]

O=c1ccc2ccc(O)c(O)c2o1
active: Potency [10] 8.96 µM
inactive: Potency [11]

CCCCCCCCc1ccc(CCC(N)(CO)CO)cc1
active: Potency [3] 26.3 µM | Potency [4] 13.2 µM | Potency [5] 14.8 µM | Potency [6] 18.6 µM | Potency [8] 16.6 µM | Potency [9] 14.8 µM

CSc1cccc(Nc2ncc3cc(-c4c(Cl)cccc4Cl)c(=O)n(C)c3n2)c1
inactive: Potency [4]
active: Potency [5] 1.86 µM

COC(=O)[C@H](Cc1ccccc1)NC(=O)[C@@H](N)CC(=O)O (H-Asp-Phe-OMe)
inactive: viability [3] 112% | Potency [4] | Potency [5] | Potency [6] | Potency [7] | Potency [8] | Potency [9]

COc1c(C)c2c(c(O)c1C/C=C(\C)CCC(=O)OCCN1CCOCC1)C(=O)OC2
active: Potency [3] 1.32 µM | Potency [5] 0.662 µM | Potency [7] 1.18 µM | Potency [8] 1.32 µM

CC(=O)SCC(Cc1ccccc1)C(=O)NCC(=O)OCc1ccccc1 (configuration not stated)
inactive: viability [3] 105% | Potency [6] | Potency [7] | Potency [8] | Potency [9]

CC(N)C12CC3CC(CC(C3)C1)C2 (configuration not stated)
inactive: viability [3] 106% | Potency [4] | Potency [5] | Potency [6] | Potency [7] | Potency [9]

COc1cccc(OC)c1-c1cc(C(=O)N[C@@H](CC(C)C)C(=O)O)nn1-c1ccnc2cc(Cl)ccc12
inactive: Potency [2]

CN1C(=O)C[C@H](C(=O)N[C@@H](Cc2cnc[nH]2)C(=O)N2CCC[C@@H]2C(N)=O)NC1=O
inactive: viability [3] 98.4% | Potency [7] | Potency [9]
active: Potency [4] 18.6 µM

Nc1nc(Cl)nc2c1ncn2[C@H]1C[C@H](O)[C@@H](CO)O1
active: Potency [3] 0.263 µM | Potency [4] 0.0833 µM | Potency [5] 0.0934 µM | Potency [6] 0.0742 µM | Potency [7] 0.0295 µM | Potency [8] 0.0833 µM | Potency [9] 0.0742 µM

NC(=O)C1CCCc2c1[nH]c1ccc(Cl)cc21 (configuration not stated)
inactive: viability [3] 104% | Potency [4] | Potency [5] | Potency [6] | Potency [7] | Potency [8] | Potency [9]

COc1ccc([C@@H]2CNC(=O)C2)cc1OC1CCCC1
inactive: viability [3] 118% | Potency [4] | Potency [5] | Potency [6] | Potency [7] | Potency [8] | Potency [9]

OCCC#Cc1nc(-c2ccc(F)cc2)c(-c2ccncc2)n1CCCc1ccccc1
inactive: viability [3] 100%

C[C@@H]1CN(CC(=O)N2CC(C)(C)c3ncc(Cc4ccc(F)cc4)cc32)[C@@H](CN2CCOC[C@H]2C)CN1
inactive: viability [3] 86.9%

NC(=NCCCCCCN=C(N)N=C(N)Nc1ccc(Cl)cc1)N=C(N)Nc1ccc(Cl)cc1
active: Potency [3] 26.3 µM | Potency [4] 18.6 µM | Potency [5] 20.9 µM

CCC(c1ccc(O)cc1)C(CC)c1ccc(O)cc1 (configuration not stated)
inactive: viability [3] 99.8% | Potency [6] | Potency [7]

CC(C)(C)c1cnc(CSc2cnc(NC(=O)C3CCNCC3)s2)o1
active: Potency [4] 0.372 µM | Potency [6] 0.235 µM | Potency [8] 0.742 µM | Potency [9] 0.742 µM

O=C(O)c1ccc(-n2cccc2/C=C2\SC(=O)N(Cc3ccc(Cl)cc3)C2=O)cc1
active: Potency [11] 17.8 µM | Potency [12] 4 µM
inactive: Potency [2]

CCOC(=O)[C@H](CCc1ccccc1)N[C@H]1CS[C@H](c2cccs2)CN(CC(=O)O)C1=O
inactive: Potency [7]
active: Potency [4] 20.9 µM

O=C(NCCCNc1nc(Nc2cccc(NC(=O)N3CCCC3)c2)ncc1I)c1cccs1
active: Potency [5] 0.662 µM | Potency [7] 5.25 µM

CCC(C)(C)c1ccc(CC(C)CN2C[C@@H](C)O[C@@H](C)C2)cc1 (some centres not stated)
inactive: viability [3] 82.6% | Potency [4] | Potency [6] | Potency [7] | Potency [9]

CNNCc1ccc(C(=O)NC(C)C)cc1
inactive: viability [3] 112% | Potency [4] | Potency [5] | Potency [6] | Potency [7] | Potency [8] | Potency [9]

COc1ccc(OC)c(-c2ccc(NC(=O)c3ccncc3F)cc2)c1
inactive: Potency [2]

COc1cc2c(cc1Cc1cccc(Cl)c1F)c(=O)c(C(=O)O)cn2[C@H](CO)C(C)C
active: Potency [4] 16.6 µM | Potency [6] 3.72 µM | Potency [8] 9.34 µM | Potency [9] 8.33 µM

Nc1nc(=O)n([C@H]2C[C@H](O)[C@@H](CO)O2)cc1F
active: Potency [4] 0.132 µM | Potency [5] 0.0148 µM | Potency [8] 0.186 µM | Potency [9] 0.742 µM
